Values without a mark were called inactive.
Tests used:
Mel-DCC-11 = test: cell viability relative to DMSO control (fraction of DMSO control); higher = less cytotoxic, active = 0.5 or less; conditions: 1 µM; 120 h
Outline: (§1)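 Three cell types were screened against 315 approved anti-cancer drugs from TargetMol, acoustically pre-spotted in 384-well plates at 1 µM in duplicate over 120 h: NHEM-hTERT immortalized melanocytes (2500/well), patient-derived Mel-DCC-11 and its resistant subline Mel-DCC-11-R (both 1500/well), all in 40 µl per well. The subline was tested alone and with 8 µM of its selecting drug. Viability, measured by luminescence, was normalised to vehicle controls and averaged across duplicates, with ATPlite 1step as the readout.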

NHEM-hTERT = test: as above; conditions: 1 µM; 120 h
Outline: as §1

Mel-DCC-11-R = test: cell viability relative to DMSO control (fraction of DMSO control); higher = less cytotoxic, active = 0.8 or less; conditions: 1 µM, 120 h
Outline: as §1

Row | Compound | cell viability (Mel-DCC-11) | cell viability (NHEM-hTERT) | cell viability (Mel-DCC-11-R; vemurafenib co-treatment 0 µM) | cell viability (Mel-DCC-11-R; vemurafenib co-treatment 8 µM)
1 | Cc1ccc(=O)n(-c2ccccc2)c1 [Pirfenidone] | 1.14 | 1.02 | 1.03 | 1.1
2 | CC(C)(O)CNc1nc(Nc2ccnc(C(F)(F)F)c2)nc(-c2cccc(C(F)(F)F)n2)n1 [Enasidenib] | 0.875 | 1.09 | 1.3 | 0.834
3 | C[C@@H]1O[C@@H](OC[C@H]2O[C@@H](Oc3c(-c4ccc(O)c(O)c4)oc4cc(O)cc(O)c4c3=O)[C@H](O)[C@@H](O)[C@@H]2O)[C@H](O)[C@H](O)[C@H]1O [Rutin] | 0.977 | 1.09 | 1.01 | 0.929
4 | CC(O)(P(=O)(O)O)P(=O)(O)O [Etidronate] | 0.821 | 1.15 | 1.12 | 0.981
5 | Cc1ccc(NC(=O)C2(c3ccc4c(c3)OC(F)(F)O4)CC2)nc1-c1cccc(C(=O)O)c1 [Lumacaftor] | 1.12 | 0.997 | 0.946 | 1.04
6 | O=c1[nH]c(=O)n(C2CCCO2)cc1F (centres undefined) [Tegafur] | 0.785 | 0.922 | 0.895 | 0.865
7 | Nc1ccccc1NC(=O)c1ccc(CNc2nccc(-c3cccnc3)n2)cc1 [Mocetinostat] | 0.976 | 0.55 | 0.558 (active) | 0.545 (active)
8 | O.S=c1nc[nH]c2nc[nH]c12 [6-Mercaptopurine monohydrate] | 0.736 | 0.937 | 0.725 (active) | 0.881
9 | CN(C)C(=O)COC(=O)Cc1ccc(OC(=O)c2ccc(N=C(N)N)cc2)cc1.CS(=O)(=O)O [Camostat mesilate] | 1.03 | 0.975 | 1.1 | 1.21
10 | CC(C)C[C@H](NC(=O)[C@@H](O)[C@H](N)Cc1ccccc1)C(=O)O [Ubenimex] | 0.792 | 0.944 | 1.12 | 0.942
11 | O=C([O-])CCCc1ccccc1.[Na+] [Sodium Phenylbutyrate] | 1.12 | 1.1 | 1 | 1.07
12 | Cl.N=C1CCCN1Cc1[nH]c(=O)[nH]c(=O)c1Cl [Tipiracil hydrochloride] | 0.924 | 0.914 | 0.816 | 0.877
13 | CC1(C)[C@@H](O[C@H]2O[C@H](C(=O)O)[C@@H](O)[C@H](O)[C@H]2OC2O[C@H](C(=O)O)[C@@H](O)[C@H](O)[C@H]2O)CC[C@]2(C)[C@H]3C(=O)C=C4[C@@H]5C[C@@](C)(C(=O)O)CC[C@]5(C)CC[C@@]4(C)[C@]3(C)CC[C@@H]12 (some centres undefined) [Glycyrrhizin] | 1.13 | 1.01 | 1.06 | 1.19
14 | Cl.N=c1ccn2c(n1)O[C@H]1[C@H](O)[C@@H](CO)O[C@H]12 [Cyclocytidine hydrochloride] | 0.737 | 0.845 | 0.873 | 0.599 (active)
15 | C=C1CC[C@@H]2[C@](C)(CO)[C@H](O)CC[C@@]2(C)[C@@H]1C/C=C1/C(=O)OC[C@H]1O [Andrographolide] | 1.07 | 1.17 | 0.887 | 1.02
16 | NC1CCCCC1N.O=C([O-])C(=O)[O-].[Pt+2] (centres undefined) [Oxaliplatin] | 1.09 | 1.05 | 1.01 | 1.12
17 | CC(O)(P(=O)([O-])O)P(=O)([O-])O.[Na+].[Na+] [Sodium etidronate] | 0.955 | 0.984 | 0.787 (active) | 0.91
18 | CC[C@H](Nc1ncnc2[nH]cnc12)c1nc2cccc(F)c2c(=O)n1-c1ccccc1 [Idelalisib] | 0.978 | 0.983 | 1.07 | 0.961
19 | COC(=O)c1cc(OC)c2c(c1-c1c(CO)cc(OC)c3c1OCO3)OCO2 [Bicyclol] | 1.13 | 1.12 | 0.998 | 1.1
20 | N#CC[C@@H](C1CCCC1)n1cc(-c2ncnc3[nH]ccc23)cn1 [S-Ruxolitinib] | 1.16 | 0.987 | 1.01 | 1.28
21 | Cc1nc2ccc(CN(C)c3ccc(C(=O)N[C@@H](CCC(=O)O)C(=O)O)s3)cc2c(=O)[nH]1 [Raltitrexed] | 1 | 1.03 | 1.16 | 1.09

Source: the supplement of paper PMC12808144
